Screening data as filed in PubChem.
TDP-43 yeast inh: rescues yeast growth from TDP-43 toxicity. TDP-43 expressing yeast growth rescue, BacTiter-Glo, 24 h. Potency, µM (series often up to 46.1 µM), for the others: at the highest dose growth rescue (activation), usual class: activators. hit rate 1.8% among 410,000; further: % of control where 0% means no effect; nearly all actives have a fitted effect of over 50% in size
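Cell-based yeast growth screen: TDP-43 expression induced in galactose, inoculum OD600=0.02 after raffinose pregrowth to mid-log. Read-out BacTiter-Glo luminescence at 24 hr, 30 deg C; inhibition of toxicity seen as signal increase.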
Abeta rescue: compounds reversing amyloid beta toxicity in yeast; AID 1347071; yeast expressing A-beta42, growth rescue, OD600, 48 h; response scale: 0% DMSO, 100% iron-clioquinol control; Potency, µM (titrated, usually from 46.1 µM), usual class: activators; hit rate 0.063% among 410,000; further: nearly all actives have a fitted effect of over 55% in size
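Yeast growth medium received pinned compounds, then yeast cells expressing toxic A-beta were added; plates incubated at 30 C for 48 hr. Growth read as absorbance at 600 nm, normalized to DMSO and equimolar FeCl3 plus clioquinol controls.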
aSyn rescue: alpha-synuclein toxicity inhibition in yeast; Yeast expressing alpha-synuclein, growth rescue, BacTiter-Glo, 24 h; Potency, µM (highest dose often 46.1 µM), inactives show at the highest dose growth rescue (activation), hits mostly activators; hit rate 0.14% among 370,000; AID 652106; further: % of control where 0% means no effect; nearly all actives have a fitted effect of over 65% in size
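Galactose-induced alpha-syn yeast (OD600=0.02, raffinose-pregrown) + pinned cpd, 24 hr, 30 deg C; growth by BacTiter-Glo luminescence. Growth restoration scores as activation.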
TSG101-PTAP inh: blocks PTAP/TSG101 interaction to inhibit HIV-1 budding; Potency, µM (top dose mostly 115 µM), without a hit: at the top dose activity change, negative = inhibition, hits mostly inhibitors; AID 493005; Fluorescence polarization, FITC-PTAP peptide / Tsg101 binding; 340,000 tested, under 10 active; active means well fitted inhibition curve with a large enough effect in the main read-out, with a control signal flat, not every such curve was filed as active; inconclusive means small, poorly fitted or top-dose-only effect, or effect the other way, or a change in a side signal; inactive means no such curve, though single readings can be large or run the other way; further: % of control where 0% means no effect
Target sequence (Q99816 whole entry, looked up): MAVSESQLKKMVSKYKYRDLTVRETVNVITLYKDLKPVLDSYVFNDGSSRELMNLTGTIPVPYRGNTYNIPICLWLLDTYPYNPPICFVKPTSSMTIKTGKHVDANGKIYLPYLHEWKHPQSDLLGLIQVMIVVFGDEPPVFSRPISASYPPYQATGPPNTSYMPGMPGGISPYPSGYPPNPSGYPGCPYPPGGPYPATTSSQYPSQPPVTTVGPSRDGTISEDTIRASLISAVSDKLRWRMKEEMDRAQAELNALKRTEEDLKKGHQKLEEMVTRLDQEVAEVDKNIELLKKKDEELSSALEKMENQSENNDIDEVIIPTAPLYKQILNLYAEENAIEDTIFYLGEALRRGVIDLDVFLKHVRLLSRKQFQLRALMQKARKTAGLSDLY
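Fluorescence anisotropy tracks displacement of a FITC-tagged PTAP peptide (50 nM) from the Tsg101 binding domain (10 uM), following a 20 min room-temperature incubation at pH 7.5.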
FUS suppressor: suppressors of FUS proteinopathy in yeast; S. cerevisiae FUS-expressing, growth rescue, OD600, 24 h; Potency, µM (highest dose often 76.6 µM), hits mostly activators; hit rate 0.24% among 390,000; AID 1347120;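 further: plate controls were DMSO vehicle for no effect and reference control for full effect; nearly all actives have a fitted effect of over 55% in size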
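Galactose (2%) drives FUS expression in yeast precultured in raffinose; seeding density OD 0.005. Test compounds incubated 24hr at 30C and 99% humidity before absorbance at 600 nm was measured.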
Active calls of the source: *. Shown are actives, neighbours in structure and some others; about 2.1% of the full set was active somewhere. Unless noted, the call rests on the fitted dose curve; in most records, active means well fitted curve in the direction sought with a large enough effect; inconclusive means small, poorly fitted or top-dose-only effect, or another doubt; inactive means no such curve, though single readings can be large; an effect the other way counts as inactive or inconclusive. Potency means the concentration at half of the fitted maximal effect.

How did Cc1ccc(NC2=C(Cl)C(=O)OC2OC(=O)c2ccc(C)cc2)cc1 (configuration not stated) do in these assays?
TDP-43 yeast inh: 13µM*; Abeta rescue: inactive; aSyn rescue: 0%; TSG101-PTAP inh: -2%; FUS suppressor: inactive

What do the screens show for `CCOC(=O)c1c(-c2cccc([N+](=O)[O-])c2)csc1N`?
TDP-43 yeast inh: 18µM*; Abeta rescue: inactive; aSyn rescue: 3%; TSG101-PTAP inh: -9%; FUS suppressor: inconclusive

What do the screens show for `CCCCCCCCc1nc(=S)[nH][nH]1`?
TDP-43 yeast inh: 13µM*; Abeta rescue: inactive; aSyn rescue: -2%; TSG101-PTAP inh: 3%; FUS suppressor: inactive

What do the screens show for `Cc1ccc(NC(=O)c2cc3c([nH]c2=O)CC(C)(C)CC3=O)cc1`?
aSyn rescue: -2%

How did COc1ccccc1Cn1c(C)c(C(=O)NCc2ccc3c(c2)OCCO3)sc1=O do in these assays?
TDP-43 yeast inh: 0%; Abeta rescue: inactive; aSyn rescue: 0%; FUS suppressor: inconclusive

How did CCOC(=O)c1noc2ncnc(NCc3ccccc3OC)c12 do in these assays?
TDP-43 yeast inh: 28µM*; Abeta rescue: inactive; FUS suppressor: inactive

What do the screens show for `Oc1ccc(Br)cc1-c1cc(-c2ccco2)[nH]n1`?
TDP-43 yeast inh: 13µM*; Abeta rescue: inactive; aSyn rescue: -22%; TSG101-PTAP inh: -2%; FUS suppressor: inactive

What do the screens show for `CCN(CC)S(=O)(=O)c1ccc(N2CCOCC2)c(NC(=O)c2cc3ccccc3o2)c1`?
TDP-43 yeast inh: 35µM*; Abeta rescue: inactive; aSyn rescue: -6%; FUS suppressor: inactive

How did O=[N+]([O-])c1ccccc1OCc1nc(-c2cccs2)no1 do in these assays?
TDP-43 yeast inh: 13µM*; Abeta rescue: inactive; aSyn rescue: 3%; TSG101-PTAP inh: -1%; FUS suppressor: inactive

How did CSc1ccc(CCNC(=O)c2ccc3c(c2)nc2n3CCCCC2)cc1 do in these assays?
TDP-43 yeast inh: -10%; Abeta rescue: inactive; FUS suppressor: inactive

Results for COc1cccc(/C=C2\Oc3cc(OCC(=O)N4Cc5ccccc5C[C@H]4C(=O)O)ccc3C2=O)c1 ?
TDP-43 yeast inh: 4%; Abeta rescue: inactive; aSyn rescue: 7%; TSG101-PTAP inh: -2%; FUS suppressor: 28µM*

Results for O=C(c1ccc(O)cc1)c1ccc(Cl)cc1 ?
TDP-43 yeast inh: 11µM*; Abeta rescue: inactive; aSyn rescue: 10%; TSG101-PTAP inh: -4%; FUS suppressor: inactive

How did C/C=C/c1ccc(O)c(OC)c1 do in these assays?
TDP-43 yeast inh: -9%; Abeta rescue: inactive; aSyn rescue: -1%; TSG101-PTAP inh: 1%; FUS suppressor: inactive

How did CC1(C(=O)Nc2nc3ccccc3s2)CC1(Br)Br (configuration not stated) do in these assays?
TDP-43 yeast inh: 10µM*; Abeta rescue: inconclusive; aSyn rescue: 8%; TSG101-PTAP inh: -3%; FUS suppressor: inactive

What do the screens show for `COc1ccc(CC(=O)O/N=C(\N)c2ccc(OC)cc2)cc1`?
TDP-43 yeast inh: 18µM*; Abeta rescue: inactive; aSyn rescue: 11%; TSG101-PTAP inh: 0%; FUS suppressor: inactive

Results for CS(=O)(=O)N(CC(=O)NCCSCc1ccccc1)c1cc(C(F)(F)F)ccc1Cl ?
TDP-43 yeast inh: inconclusive; Abeta rescue: inactive; FUS suppressor: inactive

Results for CCCCCCCCN1C(=O)[C@H](CC(=O)N2CCOCC2)C[C@@]2(C(=O)OCC)CCCC=C12 ?
TDP-43 yeast inh: 22%; Abeta rescue: inactive; aSyn rescue: 20%; FUS suppressor: 11µM*

What do the screens show for `CC(CCC(C)[n+]1cccc(C#N)c1)[n+]1cccc(C#N)c1` (configuration not stated)?
aSyn rescue: -1%
